Assay in all cases: DAPPL (digital affinity profiling via proximity ligation, sequencing); 10 mM Tris-HCl pH 7.5, 50 mM NaCl, 1 mM DTT, 4% glycerol, room temperature, 30 min; GST-TFs on glutathione beads, 16-mer random dsDNA library, 0.1% formaldehyde crosslink after washing; high values mean tight binding
Common to all, as to conditions: protein: recombinant; tags: N-terminal GST; dsDNA, one strand shown

Experiment [1] has as its target T1, FLI1 (Homo sapiens, UniProt Q01543 1-452).
T1 sequence: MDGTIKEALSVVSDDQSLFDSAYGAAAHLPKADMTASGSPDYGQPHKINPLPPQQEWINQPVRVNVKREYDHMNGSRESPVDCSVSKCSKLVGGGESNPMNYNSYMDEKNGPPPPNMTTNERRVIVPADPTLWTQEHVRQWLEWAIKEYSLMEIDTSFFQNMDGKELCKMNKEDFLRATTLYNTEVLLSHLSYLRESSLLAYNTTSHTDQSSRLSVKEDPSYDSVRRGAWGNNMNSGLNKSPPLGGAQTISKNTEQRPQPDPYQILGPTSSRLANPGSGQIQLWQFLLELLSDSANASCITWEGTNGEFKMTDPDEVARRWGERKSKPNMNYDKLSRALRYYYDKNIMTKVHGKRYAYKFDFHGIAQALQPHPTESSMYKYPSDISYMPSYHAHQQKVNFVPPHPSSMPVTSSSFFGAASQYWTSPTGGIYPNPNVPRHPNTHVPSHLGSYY
An outline of the steps:
(§1)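 After expression in yeast as GST fusions, human transcription factors were bound to glutathione beads, DNA-barcoded and mixed with a tag-only sample. The pools were incubated with 200 nmole of a 16-mer random double-stranded DNA library in Tris/NaCl/DTT/glycerol buffer (30 min, room temperature), washed and crosslinked with 0.1% formaldehyde. Proximity ligation with BsaI/T4 ligase ran for 1 h at 37 °C, before PCR amplification and sequencing on an Illumina NextSeq500. Binding signal is a hexamer's read frequency for a factor divided by its frequency for the tag-only sample.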

Experiment [2] deals with T2, ELK1 (Homo sapiens, UniProt P19419 1-428).
T2 sequence: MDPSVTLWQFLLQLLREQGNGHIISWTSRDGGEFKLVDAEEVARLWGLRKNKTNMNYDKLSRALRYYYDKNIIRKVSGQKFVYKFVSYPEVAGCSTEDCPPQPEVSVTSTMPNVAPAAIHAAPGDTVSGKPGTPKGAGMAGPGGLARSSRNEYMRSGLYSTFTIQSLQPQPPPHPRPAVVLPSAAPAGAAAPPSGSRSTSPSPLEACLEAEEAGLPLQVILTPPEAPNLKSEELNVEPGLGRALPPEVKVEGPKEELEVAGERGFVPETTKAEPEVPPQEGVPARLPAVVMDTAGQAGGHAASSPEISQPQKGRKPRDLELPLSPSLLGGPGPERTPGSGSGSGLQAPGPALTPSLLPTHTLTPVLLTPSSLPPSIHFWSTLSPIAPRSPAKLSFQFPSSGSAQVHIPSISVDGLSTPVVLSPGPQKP
Summed up:
as §1

Experiment [3] addresses T3, GABPA (Homo sapiens, UniProt Q06546 1-454).
T3 sequence: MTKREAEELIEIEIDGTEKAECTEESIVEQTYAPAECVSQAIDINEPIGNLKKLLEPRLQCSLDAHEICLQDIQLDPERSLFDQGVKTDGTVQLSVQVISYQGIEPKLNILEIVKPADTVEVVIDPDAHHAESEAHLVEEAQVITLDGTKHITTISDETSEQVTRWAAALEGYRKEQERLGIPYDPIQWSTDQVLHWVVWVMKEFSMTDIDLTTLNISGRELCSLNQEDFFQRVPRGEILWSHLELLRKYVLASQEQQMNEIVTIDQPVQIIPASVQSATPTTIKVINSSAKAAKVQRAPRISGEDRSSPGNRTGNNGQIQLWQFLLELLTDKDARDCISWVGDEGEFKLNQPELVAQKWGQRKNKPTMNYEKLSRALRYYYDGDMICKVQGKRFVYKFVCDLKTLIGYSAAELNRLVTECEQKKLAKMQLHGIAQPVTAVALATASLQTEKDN
An outline of the steps: as §1

Experiment [4] addresses T4, ERG (Homo sapiens, UniProt P11308 1-479).
T4 sequence: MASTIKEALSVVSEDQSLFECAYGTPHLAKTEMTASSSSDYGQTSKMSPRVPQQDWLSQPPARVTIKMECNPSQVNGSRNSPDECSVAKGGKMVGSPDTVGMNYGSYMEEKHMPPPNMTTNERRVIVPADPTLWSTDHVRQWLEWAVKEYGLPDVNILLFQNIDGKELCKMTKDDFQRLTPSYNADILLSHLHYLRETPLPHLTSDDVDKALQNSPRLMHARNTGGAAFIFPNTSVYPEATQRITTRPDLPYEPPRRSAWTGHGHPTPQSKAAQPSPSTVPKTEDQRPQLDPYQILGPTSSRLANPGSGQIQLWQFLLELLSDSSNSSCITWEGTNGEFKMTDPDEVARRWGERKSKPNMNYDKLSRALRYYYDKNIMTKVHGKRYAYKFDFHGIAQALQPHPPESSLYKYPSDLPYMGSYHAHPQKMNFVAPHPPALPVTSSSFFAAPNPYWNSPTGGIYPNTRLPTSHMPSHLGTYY
Summed up:
as §1

The target of experiment [5] is ELF1 (Homo sapiens, UniProt P32519 1-619). An outline of the steps:
as §1

Experiment [6] deals with T5, EHF (Homo sapiens, UniProt Q9NZC4 1-300).
T5 sequence: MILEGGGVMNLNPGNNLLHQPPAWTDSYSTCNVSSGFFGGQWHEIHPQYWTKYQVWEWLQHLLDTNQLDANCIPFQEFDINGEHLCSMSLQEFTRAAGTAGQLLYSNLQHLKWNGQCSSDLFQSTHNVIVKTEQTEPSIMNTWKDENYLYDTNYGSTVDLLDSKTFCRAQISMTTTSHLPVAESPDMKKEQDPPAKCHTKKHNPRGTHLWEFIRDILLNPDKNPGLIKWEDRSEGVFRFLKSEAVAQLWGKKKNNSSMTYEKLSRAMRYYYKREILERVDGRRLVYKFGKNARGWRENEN
An outline of the steps: as §1

In experiment [7] the target is SPIB (Homo sapiens, UniProt Q01892 1-262). Summed up:
as §1

Experiment [8] addresses T6, ELK3 (Homo sapiens, UniProt P41970 1-407).
T6 sequence: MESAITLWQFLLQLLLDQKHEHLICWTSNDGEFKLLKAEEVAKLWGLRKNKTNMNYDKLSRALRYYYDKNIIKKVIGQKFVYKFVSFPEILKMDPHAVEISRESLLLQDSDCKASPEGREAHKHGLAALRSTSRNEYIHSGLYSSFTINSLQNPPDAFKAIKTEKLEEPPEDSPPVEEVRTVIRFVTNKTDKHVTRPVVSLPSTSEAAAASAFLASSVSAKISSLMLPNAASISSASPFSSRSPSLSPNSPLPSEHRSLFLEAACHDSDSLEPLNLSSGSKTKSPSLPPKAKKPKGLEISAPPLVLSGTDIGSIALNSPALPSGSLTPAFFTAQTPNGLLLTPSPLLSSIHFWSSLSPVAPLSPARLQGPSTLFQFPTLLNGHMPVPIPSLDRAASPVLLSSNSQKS
An outline of the steps:
as §1

Experiment [9] has as its target SPI1 (Homo sapiens, UniProt P17947 1-270). Summed up: as §1

Chain of SPIB (Q01892 whole entry): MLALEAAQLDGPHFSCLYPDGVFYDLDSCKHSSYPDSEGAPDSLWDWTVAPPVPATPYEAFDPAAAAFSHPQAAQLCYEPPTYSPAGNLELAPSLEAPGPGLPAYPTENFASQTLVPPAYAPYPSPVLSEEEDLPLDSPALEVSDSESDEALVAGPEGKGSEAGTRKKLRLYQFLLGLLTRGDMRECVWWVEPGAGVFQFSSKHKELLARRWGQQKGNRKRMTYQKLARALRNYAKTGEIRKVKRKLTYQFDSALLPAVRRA
Chain of ELF1 (P32519 whole entry): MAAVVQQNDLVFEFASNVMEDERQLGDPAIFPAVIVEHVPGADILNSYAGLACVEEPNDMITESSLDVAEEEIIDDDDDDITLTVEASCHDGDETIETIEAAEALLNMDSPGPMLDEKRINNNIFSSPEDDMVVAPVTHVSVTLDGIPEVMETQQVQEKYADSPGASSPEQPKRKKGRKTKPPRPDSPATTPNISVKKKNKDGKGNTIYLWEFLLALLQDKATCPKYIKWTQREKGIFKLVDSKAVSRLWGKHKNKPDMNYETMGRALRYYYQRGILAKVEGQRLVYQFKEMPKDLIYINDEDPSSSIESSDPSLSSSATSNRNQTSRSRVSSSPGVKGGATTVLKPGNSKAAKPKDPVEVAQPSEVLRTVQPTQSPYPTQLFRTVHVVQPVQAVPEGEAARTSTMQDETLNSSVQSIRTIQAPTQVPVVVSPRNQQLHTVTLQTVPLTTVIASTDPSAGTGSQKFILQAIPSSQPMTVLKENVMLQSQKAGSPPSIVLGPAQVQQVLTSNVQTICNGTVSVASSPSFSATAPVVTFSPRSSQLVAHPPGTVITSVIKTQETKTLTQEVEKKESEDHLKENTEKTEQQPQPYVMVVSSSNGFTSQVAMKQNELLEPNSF

In the case of AGCATC, the binding signal is 1.03 fold enrichment (6-mer frequency, TF over GST control) in experiment [1]; 1.12 fold enrichment (6-mer frequency, TF over GST control) in experiment [2]; 1.03 fold enrichment (6-mer frequency, TF over GST control) in experiment [3]; 1.04 fold enrichment (6-mer frequency, TF over GST control) in experiment [4]; 1.02 fold enrichment (6-mer frequency, TF over GST control) in experiment [5]; 1.02 fold enrichment (6-mer frequency, TF over GST control) in experiment [6]. Also, the binding signal in experiment [7] is 1.02 fold enrichment (6-mer frequency, TF over GST control); in [8] it was 1.1 fold enrichment (6-mer frequency, TF over GST control).

For GATGGT, the binding signal in [1] is 1.25 fold enrichment (6-mer frequency, TF over GST control); in [2], 1.16 fold enrichment (6-mer frequency, TF over GST control); in experiment [3], 1.16 fold enrichment (6-mer frequency, TF over GST control); in [4], 1.23 fold enrichment (6-mer frequency, TF over GST control); in [5] it was 1.14 fold enrichment (6-mer frequency, TF over GST control); in experiment [6] it was 1.06 fold enrichment (6-mer frequency, TF over GST control). The binding signal is 1.19 fold enrichment (6-mer frequency, TF over GST control) in experiment [7] and 1.17 fold enrichment (6-mer frequency, TF over GST control) in experiment [8].

GATATT: the binding signal in experiment [1] was 1.11 fold enrichment (6-mer frequency, TF over GST control); in experiment [2] it was 1.17 fold enrichment (6-mer frequency, TF over GST control); in experiment [3] it was 1.06 fold enrichment (6-mer frequency, TF over GST control); in experiment [4] it was 1.12 fold enrichment (6-mer frequency, TF over GST control); in [5], 1.13 fold enrichment (6-mer frequency, TF over GST control); in experiment [6], 1.12 fold enrichment (6-mer frequency, TF over GST control). Besides, the binding signal in [7] was 1.13 fold enrichment (6-mer frequency, TF over GST control); in [8], 1 fold enrichment (6-mer frequency, TF over GST control).

For the sequence CAGATG, the binding signal is 1.05 fold enrichment (6-mer frequency, TF over GST control) in [1]; 1.09 fold enrichment (6-mer frequency, TF over GST control) in [2]; 1.04 fold enrichment (6-mer frequency, TF over GST control) in experiment [3]; 1.09 fold enrichment (6-mer frequency, TF over GST control) in experiment [4]; 1.08 fold enrichment (6-mer frequency, TF over GST control) in experiment [5]; 1 fold enrichment (6-mer frequency, TF over GST control) in experiment [9].

As to ATCTGA, the binding signal was 1.08 fold enrichment (6-mer frequency, TF over GST control) in experiment [1]; 1.08 fold enrichment (6-mer frequency, TF over GST control) in experiment [2]; 1.21 fold enrichment (6-mer frequency, TF over GST control) in [3]; 1.07 fold enrichment (6-mer frequency, TF over GST control) in experiment [4]; 1.16 fold enrichment (6-mer frequency, TF over GST control) in experiment [5]; 1.17 fold enrichment (6-mer frequency, TF over GST control) in experiment [6]. For the same sequence, the binding signal was 1.17 fold enrichment (6-mer frequency, TF over GST control) in experiment [7] and 1.2 fold enrichment (6-mer frequency, TF over GST control) in experiment [8].

In the case of AACGTA, the binding signal in [1] was 1.06 fold enrichment (6-mer frequency, TF over GST control); in experiment [2] it was 1.05 fold enrichment (6-mer frequency, TF over GST control); in experiment [3] it was 1.02 fold enrichment (6-mer frequency, TF over GST control); in experiment [4] it was 1.04 fold enrichment (6-mer frequency, TF over GST control); in experiment [5] it was 1.02 fold enrichment (6-mer frequency, TF over GST control); in experiment [6], 1.01 fold enrichment (6-mer frequency, TF over GST control). For the same sequence, the binding signal in [8] was 1.11 fold enrichment (6-mer frequency, TF over GST control).

Take TGTCTG: the binding signal in [1] was 1 fold enrichment (6-mer frequency, TF over GST control); in experiment [2], 1.1 fold enrichment (6-mer frequency, TF over GST control); in experiment [3], 1.11 fold enrichment (6-mer frequency, TF over GST control); in experiment [4], 1.05 fold enrichment (6-mer frequency, TF over GST control); in experiment [5], 1.06 fold enrichment (6-mer frequency, TF over GST control); in experiment [9] it was 1.17 fold enrichment (6-mer frequency, TF over GST control). Also, in [7], the binding signal is 1.16 fold enrichment (6-mer frequency, TF over GST control).

With ATCGCA, the binding signal was 1.07 fold enrichment (6-mer frequency, TF over GST control) in experiment [1]; 1.07 fold enrichment (6-mer frequency, TF over GST control) in [2]; 1.1 fold enrichment (6-mer frequency, TF over GST control) in [3]; 1.03 fold enrichment (6-mer frequency, TF over GST control) in experiment [4]; 1.08 fold enrichment (6-mer frequency, TF over GST control) in experiment [5]; 1.02 fold enrichment (6-mer frequency, TF over GST control) in experiment [6]. Moreover, in experiment [8], the binding signal was 1.06 fold enrichment (6-mer frequency, TF over GST control).

In the case of CGAGCA, the binding signal in experiment [1] is 1.17 fold enrichment (6-mer frequency, TF over GST control); in experiment [2], 1.18 fold enrichment (6-mer frequency, TF over GST control); in experiment [3], 1.18 fold enrichment (6-mer frequency, TF over GST control); in experiment [4], 1.13 fold enrichment (6-mer frequency, TF over GST control); in experiment [5] it was 1.14 fold enrichment (6-mer frequency, TF over GST control); in experiment [6], 1.05 fold enrichment (6-mer frequency, TF over GST control). Also, the binding signal in experiment [7] was 1.16 fold enrichment (6-mer frequency, TF over GST control); in experiment [8], 1.14 fold enrichment (6-mer frequency, TF over GST control).

For ACCCAA, the binding signal in experiment [1] was 1.12 fold enrichment (6-mer frequency, TF over GST control); in experiment [2], 1.15 fold enrichment (6-mer frequency, TF over GST control); in [3], 1.18 fold enrichment (6-mer frequency, TF over GST control); in [4], 1.03 fold enrichment (6-mer frequency, TF over GST control); in experiment [5] it was 1.16 fold enrichment (6-mer frequency, TF over GST control); in [9] it was 1.12 fold enrichment (6-mer frequency, TF over GST control). For the same sequence, the binding signal in experiment [7] was 1.08 fold enrichment (6-mer frequency, TF over GST control); in experiment [8], 1.03 fold enrichment (6-mer frequency, TF over GST control).

The record behind these values is PMC7862700, “An all-to-all approach to the identification of sequence-specific readers for epigenetic DNA modifications on cytosine”.
